Hit rate of the full screen: of about 310,000 compounds, about 14,000 (4.5%) showed an effect of 50% or more. The effect is printed as a negative number. Only a selection was taken, and strong results are over-represented in it overall.
The molecules below were run against human ether-à-go-go-related gene (hERG) potassium channel (human, UniProt Q12809) (assay: primary screen, population patch clamp on CHO cells stably expressing hERG; higher = less effect of the substance).
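Note: peak tail current of the secondary pulse compared with the same well before compound.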

Chain of human ether-à-go-go-related gene (hERG) potassium channel (Q12809 whole entry, looked up): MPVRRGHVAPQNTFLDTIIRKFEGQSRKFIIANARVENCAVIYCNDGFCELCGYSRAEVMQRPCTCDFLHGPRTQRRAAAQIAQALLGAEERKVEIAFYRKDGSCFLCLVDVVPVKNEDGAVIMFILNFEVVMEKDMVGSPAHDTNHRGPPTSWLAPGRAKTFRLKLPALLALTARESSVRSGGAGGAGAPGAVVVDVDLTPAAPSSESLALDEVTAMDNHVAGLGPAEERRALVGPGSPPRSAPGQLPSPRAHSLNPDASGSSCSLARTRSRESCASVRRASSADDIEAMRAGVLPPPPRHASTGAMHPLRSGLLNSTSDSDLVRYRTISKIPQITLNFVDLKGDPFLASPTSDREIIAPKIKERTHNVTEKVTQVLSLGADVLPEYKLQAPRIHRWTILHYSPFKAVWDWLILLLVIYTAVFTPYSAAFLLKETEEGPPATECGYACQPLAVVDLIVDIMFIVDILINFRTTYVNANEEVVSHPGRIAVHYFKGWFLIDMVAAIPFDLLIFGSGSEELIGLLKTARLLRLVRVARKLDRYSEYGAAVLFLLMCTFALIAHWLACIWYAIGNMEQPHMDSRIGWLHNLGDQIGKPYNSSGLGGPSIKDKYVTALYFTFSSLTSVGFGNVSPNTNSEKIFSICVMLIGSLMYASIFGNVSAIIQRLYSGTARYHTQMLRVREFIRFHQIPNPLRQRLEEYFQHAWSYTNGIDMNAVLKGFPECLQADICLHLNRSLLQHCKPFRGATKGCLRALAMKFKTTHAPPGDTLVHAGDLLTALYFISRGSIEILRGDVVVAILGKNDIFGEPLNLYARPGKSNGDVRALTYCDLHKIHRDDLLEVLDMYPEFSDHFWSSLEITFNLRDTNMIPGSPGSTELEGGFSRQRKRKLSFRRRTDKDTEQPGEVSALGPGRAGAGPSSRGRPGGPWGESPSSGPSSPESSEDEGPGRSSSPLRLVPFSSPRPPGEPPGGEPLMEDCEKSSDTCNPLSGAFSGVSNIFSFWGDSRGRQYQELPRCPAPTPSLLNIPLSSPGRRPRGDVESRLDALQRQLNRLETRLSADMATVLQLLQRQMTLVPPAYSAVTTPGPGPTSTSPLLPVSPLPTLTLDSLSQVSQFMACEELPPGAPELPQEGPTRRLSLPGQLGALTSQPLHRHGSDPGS

| Structure (SMILES) | hERG current change (%, negative = inhibition) at 10uM [%] |
| --- | --- |
| O=C(N/N=C\c1ccc(CNS(=O)(=O)c2ccccc2)o1)C(=O)Nc1ccc(F)cc1 | -22.3 |
| CCn1cc(C(=O)N2CCCC2)c(=O)c2cc(S(=O)(=O)N3CCC(C)CC3)ccc21 | 6.02 |
| CCc1nc(Nc2ccccc2F)c2oc3ccccc3c2n1.Cl | 6.04 |
| O=C(NCc1cccnc1)C1CCC(CNS(=O)(=O)c2cccc3nsnc23)CC1 (centres unmarked) | -9.63 |
| Cc1ccc2c(CN3CCN(S(=O)(=O)c4ccccc4C(F)(F)F)CC3)cc(=O)oc2c1C | -5.49 |
| CCC(C)Sc1nc2c(c(=O)[nH]c(=O)n2C)n1C (centres unmarked) | -4.04 |
| Cc1cc(Br)ccc1NC(=O)c1ccc(-n2cncn2)c([N+](=O)[O-])c1 | 12.3 |
| Cc1cc(Cl)c2oc(C(=O)N3CCN(c4cccc(C)n4)CC3)c(C)c2c1 | 16.3 |
| CCOC(=O)c1c(C)[nH]c(C)c1C(=O)COC(=O)/C=C/c1cccc(C(F)(F)F)c1 | 1.35 |
| COC(=O)C1=C(C)OC(N)=C(C#N)C1c1cc(C)sc1C (centres unmarked) | -0.682 |
| CC(C)C[C@H]1CN=C(Nc2ccccc2)N1CC1CCCC1 | -24 |
| CCC(=O)Nc1cccc(C(=O)/C=C/c2ccccc2)c1 | -37 |
| O=C(NCC(=O)N(c1cnc2ccccc2c1)C(C(=O)NC1CCCC1)c1ccncc1)c1ccco1 (centres unmarked) | 8.74 |
| CCc1cccc(C)c1NC(=O)CCOc1ccccc1 | 3.79 |
| Cc1c(C)n2c(SCC(=O)N3CCC(C)CC3)nnc2[nH]c1=O | 15.3 |
| COc1ccc(C2Nc3ccccc3C(=O)N2NS(=O)(=O)c2ccccc2)cc1OC (centres unmarked) | 13.5 |
| COc1ccc(NC(=O)CN2CCC(C)CC2)cc1 | -4.51 |
| Cc1ccc(NC(=O)C(C)OC(=O)Cn2cnc3ccccc3c2=O)cc1 (centres unmarked) | -12.4 |
| O=C(O)c1ccc2c(c1)C(=O)N(c1cccc(S(=O)(=O)Nc3cccc(C(F)(F)F)c3)c1)C2=O | 21.1 |
| CC(=O)c1ccc(-n2nncc2-c2ccc([N+](=O)[O-])cc2)cc1 | -53.3 |

| Structure (SMILES) | hERG current change (%, negative = inhibition) at 10uM [%] |
| --- | --- |
| O=C(O/N=C\c1ccc(N2CCOCC2)c([N+](=O)[O-])c1)c1ccc(F)cc1 | -6.14 |
| COc1ccc(C(CNC(=O)C(CCSC)NC(=O)c2ccccc2Cl)N2CCCC2)cc1 (centres unmarked) | -34.9 |
| CC(C)NCc1cccc([N+](=O)[O-])c1.O=C(O)C(=O)O | 3.39 |
| CC(=O)N/C(=C\c1cccc([N+](=O)[O-])c1)C(=O)NC(C)C | 2.75 |
| CSc1ncccc1C(=O)OCC(=O)Nc1cc(C(F)(F)F)ccc1N1CCOCC1 | -20.2 |
| CCN1CCN(CCNC(=O)C2CCN(Cc3nc(-c4ccc(Cl)cc4)oc3C)CC2)CC1 | 1.11 |
| O=S(=O)(Nc1nc2ccccc2nc1NCC1CCCO1)c1ccc(F)cc1 (centres unmarked) | -1.06 |
| COCc1[nH]nc2c1C(c1ccccc1F)C(C#N)=C(N)O2 (centres unmarked) | 11 |
| COc1ccc2sc(N(CCCN(C)C)C(=O)c3ccc(S(=O)(=O)N(C)Cc4ccccc4)cc3)nc2c1.Cl | -16.4 |
| O=C(O)C(O)C(O)C(=O)O.O=C(c1ccc(F)cc1)C1CCN(CCn2c(=O)[nH]c3ccccc3c2=O)CC1 | -51.8 |
| CCCCCCn1c(C(C)NC(=O)c2ccco2)nc2ccccc21 (centres unmarked) | -59.9 |
| O=C(CSc1nnc(C2CC2)n1C1CC1)Nc1cccc(Br)c1 | -75.1 |
| NC(N)=Nc1ccc2[nH]c3c(c2c1)C[C@@]1(O)[C@H]2Cc4ccc(O)c5c4[C@@]1(CCN2CC1CC1)[C@H]3O5.O=C(O)C(F)(F)F | 6.85 |
| CCN(CC)CCCn1c2c(c(SCC(=O)Nc3cc(OC)cc(OC)c3)nc1=O)CCC2 | -64.4 |
| O=c1c2oc3ccccc3c2[nH]c(=S)n1-c1ccc(F)cc1 | 25.3 |
| Cc1nc2ccccc2c(=O)n1/N=C/c1ccccc1 | -0.523 |
| Cc1cccc(CCNCc2cc3cc(C)cc(C)c3[nH]c2=O)c1 | -30.8 |
| Br.O=C(CN1CCSC1=NCc1ccccc1)c1ccccc1 | -23.5 |
| Cc1ccccc1-c1cc(C(=O)NCc2cccs2)nn1CC1CC(c2cccc([N+](=O)[O-])c2)=NO1 (centres unmarked) | 4.08 |
| Cc1ccc(CNC(=O)C2CCN(c3nnc(N4CCCC4=O)s3)CC2)cc1 | 14.4 |

| Structure (SMILES) | hERG current change (%, negative = inhibition) at 10uM [%] |
| --- | --- |
| O=C(NCc1ccccc1)C1=C[C@H](c2coc3ccccc3c2=O)C[C@H](OCCCCO)O1 | -55.4 |
| COc1ccc(-n2nnnc2/C=C\Nc2ccc(C)cc2)cc1 | 16 |
| Cc1cc(O)c2c(CN3CCN(Cc4ccccc4)CC3)cc(=O)oc2c1 | -13.1 |
| O=C(CSc1nnc(-c2cccs2)o1)N1CCCCC1 | 2.99 |
| O=C(Cn1c(CN2CCCCC2)nc2ccccc2c1=O)NCc1ccco1 | -15.4 |
| CC(C)N(CCNC(=O)c1oc(=O)c2ccccc2c1-c1ccccc1)Cc1ccco1 | -67.9 |
| CCCCCn1c(CN2CCN(Cc3ccccc3)CC2)nc2c1c(=O)n(C)c(=O)n2C | -68 |
| COc1c(Cl)cc(C(=O)Nc2ccccc2-c2ccccc2)cc1Cl | 0.345 |
| O=C(/C=C/c1cccc([N+](=O)[O-])c1)NCCSCc1ccco1 | -29.5 |
| CCOC(=O)N1CCN(c2nc(=S)n(-c3ccccc3)c(C)c2C(C)=O)CC1 | -2.56 |
| O=C(CC1C(=O)NCCN1Cc1ccc(F)c(F)c1)NCCCn1ccnc1 (centres unmarked) | 19 |
| COc1ccc(NS(=O)(=O)c2ccc(N3CCOCC3)c(NC(=O)c3ccccc3Br)c2)cc1 | -11.2 |
| CC(=O)Nc1ccc(NC(=O)CSc2nccn2Cc2ccc(Cl)cc2)cc1 | -9.56 |
| CC(NC(N)=O)C(=O)OCC(=O)c1ccc(-c2ccccc2)cc1 (centres unmarked) | 10.8 |
| O=C(Cn1nnc(-c2ccccc2)n1)Nc1cccc(S(=O)(=O)N2CCOCC2)c1 | -56.2 |
| O=C(/C=C/c1ccccc1)NC1CC2CCCC(C1)N2Cc1ccccc1 (centres unmarked) | -69.7 |
| C=CCn1c(SCC(=O)Nc2ccccc2)nc2scc(-c3cccs3)c2c1=O | 8.69 |
| C=CCNC(=O)c1oc2ccc(S(=O)(=O)N3CCC4(CC3)OCCO4)cc2c1C | 0.761 |
| COc1cc(NC(=O)NCC2CCN(Cc3ccccc3Cl)CC2)cc(OC)c1OC | 3.03 |
